Shown are actives, neighbours in structure and some others; about 4.4% of the full set was active somewhere.
tim23-1 inh – inhibits growth of tim23-1 mutant yeast; S. cerevisiae tim23-1 growth, BacTiter-Glo luminescence, 24 h; inhibition, % at 20 µM; 330,000 tested, 1.3% active; AID 463212;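 active = growth inhibition of the mutant yeast at or above 50%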;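 note: temperature-sensitive mutant grown at 25 °C; plate controls were DMSO-treated mutant yeast for no effect and medium wells lacking yeast for full effect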
TIM10 inh – growth inhibitors of TIM10 yeast strain; S. cerevisiae TIM10 strain growth, BacTiter-Glo luminescence, 24 h; inhibition, % at 10 µM; 330,000 tested, 1.4% active; AID 463195;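 active = inhibition of 40% or more at the single tested concentration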;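 note: wild-type TIM10 isogenic control strain grown at permissive 25 °C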
tim10-1 inh – inhibits growth of tim10-1 mutant yeast. inhibition, % at 20 µM. S. cerevisiae tim10-1 ts strain growth, BacTiter-Glo, 24 h. 330,000 tested, 2.2% active;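 active = inhibition of at least 40%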;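 note: mutant grown at 25 °C; 0% = DMSO wells with yeast and 100% = wells holding no yeast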
PfHsp90 set2 – inhibits growth of yeast expressing Plasmodium falciparum Hsp90; inhibition, % at 9.4 µM; 310,000 tested, 0.32% active; S. cerevisiae expressing PfHsp90, BacTiter-Glo ATP, 48 h; yeast lacking PDR1 and PDR3 efflux regulators;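 active = every replicate shows inhibition above about 80%, whatever the replicate mean, limit read from the data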;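 note: 0% = DMSO neutral controls and 100% = 20 µM radicicol positive controls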
SUMO Mot1 rescue – inhibitors of SUMOylation pathway: yeast Mot1-301 growth rescue; 320,000 tested, 1% active; growth rescue, % at 18.8 µM; S. cerevisiae Mot1-301 growth rescue, ATP luminescence, 38.5C; percent above DMSO median, 100 means doubled;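 active = every valid replicate shows activation above 250% relative to neutral control wells; inactive = the rest, any valid replicate at or below 250%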;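 note: OY570 slx delta 5 strain wells were the positive control but not used for scaling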
tim10-1 confirm – tim10-1 yeast growth inhibition, confirmed | shares compounds with tim10-1 inh | S. cerevisiae tim10-1 ts strain growth, BacTiter-Glo, 24 h | AID 463213 | inhibition, % at 20 µM | 7,400 tested, 56% active;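 active = inhibition of yeast growth at or above a set limit in either of two repeat tests at 20 µM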;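 note: tim10-1 mutant grown at permissive 25 °C to find synthetic lethal compounds; 0% = DMSO yeast wells and 100% = medium wells without yeast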
* hit, by the source's call; i = inactive; . = no result shown.

SMILES | tim23-1 inh | TIM10 inh | tim10-1 inh | PfHsp90 set2 | SUMO Mot1 rescue | tim10-1 confirm
C/C(=N/Nc1ccc(C(=O)c2c(C)cc3ccccn23)cc1[N+](=O)[O-])c1ccc(O)cc1 | . | . | . | -41 | . | .
c1ccc2sc(-c3ccc4c(c3)OCO4)nc2c1 | 28 | 9 | 45* | 11 | -38 | 46*
COc1ccc(/C=N/n2c(=S)n(C)c3ccccc32)cc1OC | 41 | 37 | 43* | -6 | 0 | 30*
COc1cc(C=C(c2nc3ccccc3s2)c2nc3ccccc3s2)ccc1O | 28 | 35 | 51* | 4 | -14 | 39*
O=C(Nc1nc(-c2cc(F)ccc2F)cs1)C1=NN(c2ccccc2)C(=O)CC1 | 17 | 38 | 45* | -32 | 40 | 26
CCOC(=O)c1sc(NC(=O)c2cc(-c3ccccc3C)nc3ccccc23)c(C#N)c1C | 13 | 2 | 30 | -23 | -10 | .
CCN(CC(=O)Nc1ccc2c(c1)OCCO2)C(=O)c1cccc(OCC(C)C)c1 | 28 | 10 | 16 | 0 | -5 | .
O=C1CN(C(=O)/C=C/c2ccc(Cl)cc2)c2ccccc2N1 | 39 | 18 | -1 | -10 | 9 | .
Cc1nc2ccccc2nc1N1CCC(C)CC1 | 13 | -1 | 29 | -55 | 0 | .
COc1ccc(S(=O)(=O)N2CCC(C(=O)NC3CCCCC3)CC2)cc1C | 4 | -20 | -1 | -21 | -20 | .
CC(=O)c1cccc(NC(=S)NC(=O)Cc2ccccc2)c1 | 29 | 27 | 46* | 6 | 6 | 23
Cc1nc2c(-c3ccc(F)cc3)c(C)nn2c(N2CCOCC2)c1C | 34 | 31 | 45* | -3 | -11 | 26
COc1cccc(N2C(=O)C(c3ccccc3)=C(c3nc4ccccc4s3)C2NC(C)=O)c1 (centres undefined) | 19 | 39 | 49* | -18 | -9 | 42*
Cc1cccc(N2C(=O)CN(Cc3cccs3)C2=S)c1 | 45 | 33 | 42* | 19 | 9 | 25
NNc1nc2ccccc2c(=O)n1Cc1ccccc1 | 17 | 7 | 3 | -17 | -8 | .
O=C(NC(c1cccnc1)C(F)(F)F)c1cc(COc2ccc3c(c2)CCCC3)on1 (centres undefined) | 37 | 5 | 42* | 6 | -8 | 14
CCC1CSC(Nc2ccc(C(=O)/C=C/c3ccc(OC)c(OC)c3)cc2)=N1 (centres undefined) | 32 | 37 | 16 | . | -1 | .
CCc1ccc(N2CC(C(=O)OCC(=O)Nc3ccc(C(C)=O)cc3)CC2=O)cc1 (centres undefined) | 9 | -5 | 3 | 11 | 55 | .
COC(=O)c1ccc(Sc2nnnn2-c2ccccc2)c([N+](=O)[O-])c1 | 42 | 25 | 50* | 4 | 73 | 35*
Nc1nc(Nc2cccc(C(F)(F)F)c2)nc(C(F)(F)F)n1 | 42 | 39 | 44* | 45 | 7 | 35*
CN1CCCN(C(=O)CNC(=O)c2ccccc2F)CC1 | -1 | -3 | -2 | -3 | -15 | .
CCC(C)N(C(=O)Cn1nnc(-c2ccc(F)cc2)n1)C1CCS(=O)(=O)C1 (centres undefined) | -2 | 2 | -21 | 1 | -1 | .
CCC(=O)NC(c1ccc(C)cc1)c1cc([N+](=O)[O-])c2cccnc2c1O (centres undefined) | . | . | . | 5 | 4 | .
Cc1cc(=O)oc2c3c(cc(OCC(=O)N4CCC[C@H]4C(=O)O)c12)OC(C)(C)CC3 | 10 | -1 | 7 | -1 | 299 | .
Cc1cc(C)cc(C(=O)O/N=C(\N)c2ccc(Br)cc2)c1 | 9 | 35 | 40* | -10 | 11 | 31*
SMILES | tim23-1 inh | TIM10 inh | tim10-1 inh | PfHsp90 set2 | SUMO Mot1 rescue | tim10-1 confirm
Cc1cc2nc(-c3ccc[nH]c3=O)[nH]c2cc1C | 48 | 35 | 47* | 71 | -58 | 35*
O=C(c1ccc(CS(=O)c2cccc(Cl)c2)o1)N1CCCCCC1 (centres undefined) | 19 | 1 | 24 | -4 | 7 | .
Cc1cc(C(=O)N2CCN(C(c3ccccc3)c3ccccc3)CC2)no1 | 26 | 35 | 41* | -11 | 13 | 24
Cc1nn(-c2cccc(Cl)c2)c2c1C(c1cccnc1)C(C#N)=C(N)O2 (centres undefined) | 15 | 21 | 41* | -14 | -17 | 31*
Cc1ccc(CNC(=O)Nc2ccc(F)cc2)n1C | . | . | . | 20 | 8 | .
CCc1ccccc1NC(=O)CN(C)C(=O)c1cc(C2CC2)nc2c1cnn2C(C)C | 15 | 5 | 5 | -31 | 0 | .
CCCCCCSc1ccc([C@H]2N[C@@](Cc3ccccc3)(C(=O)OC)[C@H]3C(=O)N(C)C(=O)[C@@H]23)cc1OC | 4 | -1 | 4 | 7 | -1 | .
Cn1c(=S)n(/N=C/c2ccc3c(c2)OCO3)c2ccccc21 | 0 | -7 | 7 | . | 146 | .
CCOc1ccc(NC2=C(OC)C(=O)c3ccccc3C2=O)cc1 | 29 | 8 | 44* | 4 | -2 | 9
COc1cccc(NC(=O)CN(C)C(=O)/C=C/c2cn(-c3ccccc3)nc2-c2ccc(C)cc2)c1 | 5 | 7 | -5 | . | -8 | .
O=C(C1COc2ccccc2O1)N1CCN(c2nc3c(F)cc(F)cc3s2)CC1 (centres undefined) | 44 | 16 | 40* | -16 | 6 | 23
CCCN(CCC)CCNS(=O)(=O)c1ccc2c(c1)CCN2C(=O)C1CCC1 | 13 | 10 | 9 | 4 | 1 | .
O=C(OCc1nnc(-c2ccccc2)o1)c1ccc(Br)o1 | 16 | -6 | 16 | -10 | -12 | .
COc1ccc2[nH]c(C(=O)NCCCn3ccnc3)cc2c1 | -3 | 4 | -2 | -3 | -2 | .
CC(=O)c1c(C(C)=O)c(C)n(NC(=O)c2ccccc2O)c1C | 6 | -8 | 4 | -3 | -15 | .
CN(C1CCCCC1)S(=O)(=O)c1ccc(NC(=O)c2ccc(Br)o2)cc1 | 43 | 30 | 52* | 3 | 16 | 42*
CCCN1CCN(CC(=O)Nc2nc3ccccc3s2)CC1 | -15 | -7 | -6 | 2 | 131 | .
COC(=O)C1=C(C)NC(=O)/C1=C\c1ccc2c(c1)OCO2 | 31 | 26 | 42* | 18 | 290 | 26
Cc1ccc(Nc2nnc(C3C(=O)N(C)C4(C)CC3c3cc(Br)ccc3O4)s2)cc1 (centres undefined) | 18 | 22 | 45* | -16 | -9 | 6
O=C(CN1C(=O)NC2(CCOc3ccccc32)C1=O)c1ccc(F)c(F)c1 (centres undefined) | -1 | -5 | 32 | . | -13 | .
Cc1cccc(N2CCN(C(=O)COc3ccc4c(c3)CCC4)CC2C)c1 (centres undefined) | 29 | 4 | 6 | -3 | . | .
